Source: the supplement of paper PMC11732987, “Enantioselective OTUD7B fragment discovery through chemoproteomics screening and high-throughput optimisation” (Communications Chemistry, 2025)

Assays:
Assay in all cases: log2 ratio of Biotin-Ahx-Ub-VS probe labelling (fragment/DMSO); higher = less target engagement (more negative = stronger competition), active = hit call of the paper (q ≤ 0.05, log2 ratio ≤ -1)
Conditions in all cases: compound concentration: 200 uM; treatment time: 3 h
USP34 = USP34 (UniProt Q70CQ2)
In short: (§1)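 Labelled DUBs from HEK293T lysate were NeutrAvidin-enriched, digested with LysC and trypsin, and run by diaPASEF LC-MS/MS. Before that, each 495 µg sample in Tris/CHAPS/IGEPAL buffer with protease inhibitors was treated in triplicate with fragment at 200 µM or vehicle for 3 h, then with Biotin-Ahx-Ub-VS at 0.5 µM final for 1 h. Values are average log2 ratios of fragment over vehicle by unpaired t-test, based on global-median-normalised Spectronaut label-free quantities from proteins with ≥2 unique peptides.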

USP36 = molecular target: T1, USP36 (UniProt Q9P275)
T1 sequence (whole entry): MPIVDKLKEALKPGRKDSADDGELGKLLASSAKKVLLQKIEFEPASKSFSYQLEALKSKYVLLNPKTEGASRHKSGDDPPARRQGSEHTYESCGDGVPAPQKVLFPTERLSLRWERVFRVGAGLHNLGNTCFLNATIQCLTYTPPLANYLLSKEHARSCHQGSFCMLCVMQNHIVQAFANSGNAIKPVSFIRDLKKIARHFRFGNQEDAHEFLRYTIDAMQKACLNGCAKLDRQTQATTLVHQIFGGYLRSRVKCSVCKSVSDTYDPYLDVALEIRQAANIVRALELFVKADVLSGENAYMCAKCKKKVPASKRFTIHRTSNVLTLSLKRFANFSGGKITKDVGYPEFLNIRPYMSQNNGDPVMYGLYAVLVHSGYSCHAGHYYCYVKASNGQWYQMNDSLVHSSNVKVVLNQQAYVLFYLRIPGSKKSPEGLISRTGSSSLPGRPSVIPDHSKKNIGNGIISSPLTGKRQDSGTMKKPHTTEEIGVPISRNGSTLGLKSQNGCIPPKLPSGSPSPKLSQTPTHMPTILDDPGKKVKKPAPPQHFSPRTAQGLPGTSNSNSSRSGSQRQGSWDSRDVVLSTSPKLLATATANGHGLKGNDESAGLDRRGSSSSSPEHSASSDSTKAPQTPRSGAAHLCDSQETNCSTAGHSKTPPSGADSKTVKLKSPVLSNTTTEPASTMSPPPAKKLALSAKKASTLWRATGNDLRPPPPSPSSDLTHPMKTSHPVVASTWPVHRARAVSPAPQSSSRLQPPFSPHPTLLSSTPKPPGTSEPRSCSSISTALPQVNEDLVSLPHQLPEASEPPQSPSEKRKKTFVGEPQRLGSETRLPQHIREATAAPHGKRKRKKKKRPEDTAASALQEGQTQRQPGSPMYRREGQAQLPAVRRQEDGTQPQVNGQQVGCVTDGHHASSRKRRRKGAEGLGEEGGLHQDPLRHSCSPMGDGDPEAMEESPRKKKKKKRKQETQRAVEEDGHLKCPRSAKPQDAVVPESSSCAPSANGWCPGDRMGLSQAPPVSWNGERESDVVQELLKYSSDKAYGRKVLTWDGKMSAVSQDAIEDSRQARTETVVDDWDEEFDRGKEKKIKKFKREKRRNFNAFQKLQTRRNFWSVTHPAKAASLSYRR
In short: as §1

USP38 = molecular target: T2, USP38 (UniProt Q8NB14)
T2 sequence (whole entry): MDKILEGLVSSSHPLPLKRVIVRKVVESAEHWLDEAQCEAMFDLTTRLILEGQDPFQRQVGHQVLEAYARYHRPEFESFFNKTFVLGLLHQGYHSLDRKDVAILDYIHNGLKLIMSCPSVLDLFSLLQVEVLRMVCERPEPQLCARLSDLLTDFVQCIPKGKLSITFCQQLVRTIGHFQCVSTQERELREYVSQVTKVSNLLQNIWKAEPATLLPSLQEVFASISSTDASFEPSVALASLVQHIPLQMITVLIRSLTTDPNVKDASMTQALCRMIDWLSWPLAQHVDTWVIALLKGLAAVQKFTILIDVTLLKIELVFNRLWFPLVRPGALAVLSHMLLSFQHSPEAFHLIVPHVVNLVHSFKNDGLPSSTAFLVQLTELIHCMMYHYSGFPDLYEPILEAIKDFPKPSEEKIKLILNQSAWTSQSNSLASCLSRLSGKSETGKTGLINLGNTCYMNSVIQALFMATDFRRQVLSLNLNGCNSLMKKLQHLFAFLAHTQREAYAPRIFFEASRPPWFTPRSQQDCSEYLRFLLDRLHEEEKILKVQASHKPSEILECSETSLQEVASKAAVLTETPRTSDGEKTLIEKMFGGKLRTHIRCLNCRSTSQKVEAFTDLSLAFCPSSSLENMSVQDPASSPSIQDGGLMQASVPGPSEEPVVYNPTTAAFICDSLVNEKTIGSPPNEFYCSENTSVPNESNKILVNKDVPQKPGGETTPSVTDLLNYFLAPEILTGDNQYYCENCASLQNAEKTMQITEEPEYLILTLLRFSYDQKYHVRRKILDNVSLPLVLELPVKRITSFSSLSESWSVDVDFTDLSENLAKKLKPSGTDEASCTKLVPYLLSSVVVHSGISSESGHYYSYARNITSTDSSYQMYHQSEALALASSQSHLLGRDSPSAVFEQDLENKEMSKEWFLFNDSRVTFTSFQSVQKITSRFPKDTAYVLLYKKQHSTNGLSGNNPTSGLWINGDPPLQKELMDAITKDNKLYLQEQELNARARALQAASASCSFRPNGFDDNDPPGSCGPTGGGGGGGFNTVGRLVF
In short: as §1

USP39 = molecular target: T3, USP39 (UniProt Q53GS9)
T3 sequence (whole entry): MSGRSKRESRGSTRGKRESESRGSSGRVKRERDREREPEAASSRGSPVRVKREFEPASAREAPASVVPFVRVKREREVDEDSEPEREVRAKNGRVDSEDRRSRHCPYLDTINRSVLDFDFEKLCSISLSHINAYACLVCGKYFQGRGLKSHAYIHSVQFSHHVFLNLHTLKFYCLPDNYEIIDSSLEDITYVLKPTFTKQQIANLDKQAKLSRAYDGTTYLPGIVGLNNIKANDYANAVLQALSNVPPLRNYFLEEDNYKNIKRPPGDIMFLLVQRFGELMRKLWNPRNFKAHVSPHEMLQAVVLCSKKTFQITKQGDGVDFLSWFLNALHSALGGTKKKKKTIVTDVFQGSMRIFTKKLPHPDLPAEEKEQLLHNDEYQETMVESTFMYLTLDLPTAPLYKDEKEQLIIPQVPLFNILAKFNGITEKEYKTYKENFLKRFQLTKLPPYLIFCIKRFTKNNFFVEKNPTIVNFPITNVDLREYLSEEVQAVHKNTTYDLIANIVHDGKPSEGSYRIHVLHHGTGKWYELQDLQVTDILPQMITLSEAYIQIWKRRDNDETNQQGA
In short: as §1

USP4 = molecular target: T4, USP4 (UniProt Q13107)
T4 sequence (whole entry): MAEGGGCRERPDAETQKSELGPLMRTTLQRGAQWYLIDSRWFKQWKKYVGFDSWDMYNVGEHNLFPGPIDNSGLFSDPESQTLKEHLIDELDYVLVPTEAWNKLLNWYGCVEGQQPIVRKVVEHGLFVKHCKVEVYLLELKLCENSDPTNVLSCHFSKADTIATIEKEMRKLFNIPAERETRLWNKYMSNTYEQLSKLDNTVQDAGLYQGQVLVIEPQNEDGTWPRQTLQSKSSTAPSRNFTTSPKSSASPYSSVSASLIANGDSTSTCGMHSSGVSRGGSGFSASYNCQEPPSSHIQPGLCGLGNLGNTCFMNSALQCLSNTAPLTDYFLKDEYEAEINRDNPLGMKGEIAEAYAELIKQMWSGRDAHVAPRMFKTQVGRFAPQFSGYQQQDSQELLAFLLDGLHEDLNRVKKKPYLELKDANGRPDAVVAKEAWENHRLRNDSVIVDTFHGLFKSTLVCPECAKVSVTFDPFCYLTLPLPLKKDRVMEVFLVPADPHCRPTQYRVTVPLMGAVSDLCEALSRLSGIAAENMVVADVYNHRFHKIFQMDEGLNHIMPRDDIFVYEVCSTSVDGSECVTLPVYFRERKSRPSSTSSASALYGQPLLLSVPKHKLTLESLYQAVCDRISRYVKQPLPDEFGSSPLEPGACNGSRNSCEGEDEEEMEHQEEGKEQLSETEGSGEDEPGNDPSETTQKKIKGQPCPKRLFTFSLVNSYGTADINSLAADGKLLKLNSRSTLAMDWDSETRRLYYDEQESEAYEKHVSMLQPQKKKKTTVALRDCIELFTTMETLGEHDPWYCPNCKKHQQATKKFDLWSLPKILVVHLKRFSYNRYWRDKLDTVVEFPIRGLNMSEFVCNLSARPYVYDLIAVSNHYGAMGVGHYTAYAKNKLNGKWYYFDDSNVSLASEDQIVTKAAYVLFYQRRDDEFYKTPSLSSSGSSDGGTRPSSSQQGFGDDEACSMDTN
In short: as §1

Measured: log2 ratio of Biotin-Ahx-Ub-VS probe labelling

Chain of USP34 (Q70CQ2 whole entry, the tested form may be a part): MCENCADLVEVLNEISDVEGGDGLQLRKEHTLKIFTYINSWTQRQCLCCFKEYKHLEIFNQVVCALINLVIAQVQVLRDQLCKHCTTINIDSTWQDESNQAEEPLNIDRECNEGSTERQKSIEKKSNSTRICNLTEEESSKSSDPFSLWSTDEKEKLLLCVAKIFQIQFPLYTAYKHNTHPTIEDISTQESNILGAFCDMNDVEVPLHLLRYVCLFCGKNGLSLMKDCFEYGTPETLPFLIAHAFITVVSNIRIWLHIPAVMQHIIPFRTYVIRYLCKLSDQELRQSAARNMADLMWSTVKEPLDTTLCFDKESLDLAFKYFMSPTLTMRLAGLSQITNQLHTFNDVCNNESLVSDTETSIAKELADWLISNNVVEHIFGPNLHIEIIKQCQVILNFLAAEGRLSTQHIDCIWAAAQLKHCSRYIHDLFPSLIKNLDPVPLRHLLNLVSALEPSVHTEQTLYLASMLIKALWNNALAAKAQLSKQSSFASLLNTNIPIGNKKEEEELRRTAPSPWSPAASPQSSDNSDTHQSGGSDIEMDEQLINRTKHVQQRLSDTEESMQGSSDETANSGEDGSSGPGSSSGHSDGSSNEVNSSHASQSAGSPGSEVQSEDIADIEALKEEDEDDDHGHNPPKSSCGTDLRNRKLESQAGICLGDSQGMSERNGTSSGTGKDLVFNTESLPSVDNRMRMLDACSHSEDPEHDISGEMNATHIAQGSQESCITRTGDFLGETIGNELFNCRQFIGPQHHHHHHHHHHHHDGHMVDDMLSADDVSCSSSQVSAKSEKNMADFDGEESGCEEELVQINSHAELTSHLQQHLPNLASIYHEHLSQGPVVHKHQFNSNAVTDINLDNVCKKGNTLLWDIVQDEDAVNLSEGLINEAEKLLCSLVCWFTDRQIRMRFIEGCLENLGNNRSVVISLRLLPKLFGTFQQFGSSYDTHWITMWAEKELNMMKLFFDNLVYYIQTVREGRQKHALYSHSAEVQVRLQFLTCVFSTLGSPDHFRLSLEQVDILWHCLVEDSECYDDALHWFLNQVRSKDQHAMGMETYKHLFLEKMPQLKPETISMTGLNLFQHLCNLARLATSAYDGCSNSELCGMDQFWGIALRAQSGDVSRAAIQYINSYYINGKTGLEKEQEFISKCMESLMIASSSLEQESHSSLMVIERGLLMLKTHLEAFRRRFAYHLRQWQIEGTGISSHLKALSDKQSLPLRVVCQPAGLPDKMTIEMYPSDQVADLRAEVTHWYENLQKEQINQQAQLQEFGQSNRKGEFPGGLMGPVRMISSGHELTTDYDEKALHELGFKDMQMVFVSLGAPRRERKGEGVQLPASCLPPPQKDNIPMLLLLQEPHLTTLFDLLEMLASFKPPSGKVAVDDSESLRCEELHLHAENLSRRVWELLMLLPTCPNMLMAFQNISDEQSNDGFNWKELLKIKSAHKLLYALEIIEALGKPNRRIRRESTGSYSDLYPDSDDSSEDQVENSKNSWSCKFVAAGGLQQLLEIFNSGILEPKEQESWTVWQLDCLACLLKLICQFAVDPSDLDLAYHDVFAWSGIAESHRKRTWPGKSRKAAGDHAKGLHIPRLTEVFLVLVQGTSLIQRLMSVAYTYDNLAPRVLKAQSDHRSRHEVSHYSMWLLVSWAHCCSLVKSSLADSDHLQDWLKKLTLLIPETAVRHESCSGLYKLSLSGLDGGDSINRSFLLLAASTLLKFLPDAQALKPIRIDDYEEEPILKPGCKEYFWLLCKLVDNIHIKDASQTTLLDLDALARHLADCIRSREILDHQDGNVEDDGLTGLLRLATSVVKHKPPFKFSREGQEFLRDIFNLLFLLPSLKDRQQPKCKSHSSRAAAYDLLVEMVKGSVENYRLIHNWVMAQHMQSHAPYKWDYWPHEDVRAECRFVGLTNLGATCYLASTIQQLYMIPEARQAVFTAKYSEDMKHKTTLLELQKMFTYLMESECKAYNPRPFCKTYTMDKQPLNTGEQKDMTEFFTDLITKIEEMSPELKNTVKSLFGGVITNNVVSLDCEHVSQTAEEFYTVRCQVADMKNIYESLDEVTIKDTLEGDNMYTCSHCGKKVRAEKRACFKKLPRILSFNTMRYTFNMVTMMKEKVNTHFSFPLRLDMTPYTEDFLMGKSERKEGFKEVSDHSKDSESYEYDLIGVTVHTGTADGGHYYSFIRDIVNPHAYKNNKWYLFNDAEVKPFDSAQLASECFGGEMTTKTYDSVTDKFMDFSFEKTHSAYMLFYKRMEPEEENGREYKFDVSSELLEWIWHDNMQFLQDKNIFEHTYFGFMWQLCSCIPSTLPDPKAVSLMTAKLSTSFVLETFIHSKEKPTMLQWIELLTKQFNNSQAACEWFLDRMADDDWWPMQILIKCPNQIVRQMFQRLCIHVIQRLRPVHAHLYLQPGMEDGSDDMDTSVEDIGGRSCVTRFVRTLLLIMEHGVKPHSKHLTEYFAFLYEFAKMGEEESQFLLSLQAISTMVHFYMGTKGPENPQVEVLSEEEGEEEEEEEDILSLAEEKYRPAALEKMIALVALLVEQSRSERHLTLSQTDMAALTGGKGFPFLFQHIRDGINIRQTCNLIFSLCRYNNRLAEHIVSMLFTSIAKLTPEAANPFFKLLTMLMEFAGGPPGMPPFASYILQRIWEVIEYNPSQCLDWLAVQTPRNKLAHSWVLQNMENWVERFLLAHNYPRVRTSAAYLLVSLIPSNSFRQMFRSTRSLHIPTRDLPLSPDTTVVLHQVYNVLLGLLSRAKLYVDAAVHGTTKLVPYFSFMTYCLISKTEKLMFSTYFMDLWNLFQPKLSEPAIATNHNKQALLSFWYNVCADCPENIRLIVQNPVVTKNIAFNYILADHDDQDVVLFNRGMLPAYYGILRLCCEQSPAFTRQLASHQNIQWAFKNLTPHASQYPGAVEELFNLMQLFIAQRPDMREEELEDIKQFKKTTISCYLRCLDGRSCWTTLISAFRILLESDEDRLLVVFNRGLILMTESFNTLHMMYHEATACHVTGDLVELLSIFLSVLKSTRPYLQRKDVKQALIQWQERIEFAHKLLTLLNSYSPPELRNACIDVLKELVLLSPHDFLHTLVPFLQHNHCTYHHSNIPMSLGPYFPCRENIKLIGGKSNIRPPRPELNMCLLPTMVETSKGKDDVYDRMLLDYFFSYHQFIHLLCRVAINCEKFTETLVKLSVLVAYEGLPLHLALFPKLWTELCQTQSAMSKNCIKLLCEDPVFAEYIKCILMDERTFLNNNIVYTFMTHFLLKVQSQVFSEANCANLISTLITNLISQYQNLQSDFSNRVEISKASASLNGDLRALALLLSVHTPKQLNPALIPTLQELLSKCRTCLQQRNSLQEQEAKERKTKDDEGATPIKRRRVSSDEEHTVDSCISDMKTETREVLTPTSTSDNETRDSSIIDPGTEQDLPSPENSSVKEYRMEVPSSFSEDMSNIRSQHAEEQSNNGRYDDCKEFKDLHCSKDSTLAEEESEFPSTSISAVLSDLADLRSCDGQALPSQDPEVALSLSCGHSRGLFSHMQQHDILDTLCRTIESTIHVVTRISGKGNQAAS

CCc1c[nH]c(CNC(=O)CCl)n1.Cl
inactive: USP34 -0.213 | USP36 -0.245 | USP38 -0.15 | USP39 0.178 | USP4 -0.159
